Measurements as given in PubChem BioAssay (NCATS).
Records with an inconclusive call do not appear. Active and inactive are the calls of the source. Calls come from the whole dose curve; as a rule, active = well fitted cell-killing curve with a large enough effect; inconclusive = small, poorly fitted or top-dose-only effect; inactive = no such curve, though single readings can be large or run the other way.
Potency is the fitted concentration of half-maximal effect.

Assay: Quantitative High-Throughput drug screen in 47 multiple myeloma cell lines against the NCATS MIPE library collection: JIM3_ECACC cell viability assay (AID 1918963; note: nearly all actives have a fitted effect of over 35% in size)
Details: JIM3 myeloma viability, CellTiter-Glo ATP, 48 h; series mostly up to 45.8 µM; viability, percent of control: at the top concentration
From the text: PI: Beverly A. Mock Ph.D.
Laboratory of Cancer Biology and Genetics,
Center for Cancer Research, National Cancer Institute,
National Institute of Health, Bethesda, Maryland
Drug resistance and disease progression are common in multiple myeloma (MM) patients, underscoring the need for new therapeutic combinations. […] We hypothesized that effective combinations would reduce MYC expression and enhance p16 activity. […] These preclinical data identify potentially useful drug combinations for evaluation in drug-resistant MM and reveal potential mechanisms of combined drug sensitivity.
Described herein is the primary MIPE qHTS used to cherrypick compounds. Validated compounds were then further tested for potential synergistic activiy.
[1] Peat TJ, Gaikwad SM, Dubois W, Gyabaah-Kessie N, Zhang S, Gorjifard S, Phyo Z, Andres M, Hughitt VK, Simpson RM, Miller MA, Girvin AT, Taylor A, Williams D, D'Antonio N, Zhang Y, Rajagopalan A, Flietner E, Wilson K, Zhang X, Shinn P, Klumpp-Thomas C, McKnight C, Itkin Z, Chen L, Kazandijian D, Zhang J, Michalowski AM, Simmons JK, Keats J, Thomas CJ, Mock BA. Drug combinations identified by high-throughput screening promote cell cycle transition and upregulate Smad pathways in myeloma. Cancer Lett. 2023 Aug 1;568:216284. doi: 10.1016/j.canlet.2023.216284. Epub 2023 Jun 24. PMID: 37356470; PMCID: PMC10408729.
SEQUENCE No. (e.g., 1, 2, 3, etc.); […] (e.g., Cells, Incubation, Reagent, etc.); VALUE and DESCRIPTION.
1; Cells; 5 uL; white, solid bottom 1536-well Greiner assay plate.
2; Compounds; 23 nL; Kalypsis pin tool (Wako USA) equipped with a 1536-well pin head to transfer to the assay plates.
3; Incubation; 48 hours; 37C incubation.
4; Reagent;5uL; CellTiter Glo (Promega).
5; Detector; 425V; Luminescence; Viewlux PerkinElmer.
NOTES (numbers refer to Sequence numbers above)
1. The cell-based screening methods employed in this study were like those previously published. Briefly, the corresponding myeloma cell lines were screened in 1,536-well plates with 500 cells, 5-uL per well for inhibition of cell viability (assessed by measuring ATP levels with CellTiterGlo).
2. NCATS MIPE 4.0 library of approved and investigational drugs were added using the Kalypsis pin tool. Wells treated with DMSO only for 100% viability and media only wells for 0% viability were used as controls.
3. The assay plates were covered and incubated for 48 hours in a 37C, 5% CO2 incubator with controlled humidity.
4. After 48 hours, CellTilter-GloTM luminescent substrate mix (Promega) reagent was added to the assay plate and plates we incubated for 5 min at room temperature.
5. Signal was measured as median relative luminescence units on a ViewLux (PerkinElmer) multiplate reader.
[1] Heske CM, Davis MI, Baumgart JT, Wilson K, Gormally MV, Chen L, Zhang X, Ceribelli M, Duveau DY, Guha R, Ferrer M, Arnaldez FI, Ji J, Tran HL, Zhang Y, Mendoza A, Helman LJ, Thomas CJ. Matrix Screen Identifies Synergistic Combination of PARP Inhibitors and Nicotinamide Phosphoribosyltransferase (NAMPT) Inhibitors in Ewing Sarcoma. Clin Cancer Res. 2017 Dec 1;23(23):7301-7311. doi: 10.1158/1078-0432.CCR-17-1121. Epub 2017 Sep 12. PMID: 28899971; PMCID: PMC6636827.
For COc1cc(Nc2ncc(F)c(Nc3ccc4c(n3)N(COP(=O)(O)O)C(=O)C(C)(C)O4)n2)cc(OC)c1OC, the Potency was 1.66 µM (active).
In the case of Cc1ccc(-c2ncn(-c3ccc(Nc4nccc(-c5cccc(N6CCOCC6)c5)n4)cc3)n2)cn1, the Potency is reported as 0.235 µM (active).
With Nc1nccc(Oc2ccc(NC(=O)c3c[nH]cc(-c4ccc(F)cc4)c3=O)cc2F)c1Cl the Potency was 26.4 µM (active).
In the case of COc1ccc(C(=O)CC2(O)C(=O)Nc3c(Cl)ccc(Cl)c32)cc1 (stereo not given), the Potency is reported as 2.35 µM (active).
In the case of Cn1c2cc(S(C)=O)sc2c2cnn(Cc3cccc(N)c3)c(=O)c21 (stereo not given), the “viability, percent of control” value is reported as 107% (inactive).
For CC1(O)CC(c2nc(-c3ccc4ccc(-c5ccccc5)nc4c3)c3c(N)nccn23)C1 (stereo not given), the Potency was 0.148 µM (active).
For O=C1CCC[C@@H]2[C@H]3CCC[N+]4([O-])CCC[C@@H](CN12)[C@@H]34 (stereo not given in full), the “viability, percent of control” value was 112% (inactive).
For N#CCNC(=O)c1ccc(-c2ccnc(Nc3ccc(N4CCOCC4)cc3)n2)cc1, the Potency was 13.2 µM (active).
With O=C(c1ccc(Nc2nccc(-c3cc4ccccc4s3)n2)cc1)N1CCC(N2CCCC2)CC1 the Potency was 3.72 µM (active).
With C[C@@H]1COC(Nc2ccc3ncnc(Nc4ccc(OCc5nccs5)c(Cl)c4)c3c2)=N1 the Potency was 2.35 µM (active).
With Cc1cccc(C=NNc2cc(N3CCOCC3)nc(OCCc3ccccn3)n2)c1 the Potency was 2.35 µM (active).
For NC(=O)Nc1cc(-c2cccc(F)c2)sc1C(=O)N[C@H]1CCCNC1, the Potency was 0.469 µM (active).
With CN1CCN(Cc2ccc(NC(=O)Nc3ccc(Oc4cc(NC(=O)C5CC5)ncn4)cc3)cc2C(F)(F)F)CC1 the Potency was 0.148 µM (active).
For COC(=O)Nc1ccc(-c2nc(N3CCOCC3)c3cnn(C4CCN(Cc5cccnc5)CC4)c3n2)cc1, the Potency was 1.18 µM (active).
With C=CC(=O)Nc1cccc(Oc2nc(Nc3ccc(N4CCN(C)CC4)cc3)ncc2Cl)c1 the Potency was 5.9 µM (active).
In the case of CC(=O)SC[C@@H](C)C(=O)N1CCC[C@H]1C(=O)N[C@@H](Cc1ccccc1)C(=O)O, the “viability, percent of control” value is reported as 115% (inactive).
For O=C(Nc1cn[nH]c1-c1nc2ccc(CN3CCOCC3)cc2[nH]1)NC1CC1, the Potency was 1.18 µM (active).
With CCn1cc(-c2ccnc3[nH]c(-c4cccc(CN(C)C)c4)cc23)c(-c2ccc(NC(=O)N(C)C)cc2)n1 the Potency was 5.26 µM (active).
In the case of CC(NCc1ccc2c(c1)nc(NC(=O)c1ccc(-c3cn[nH]c3)s1)n2CC(C)(C)O)C(C)(C)C (stereo not given), the Potency is reported as 0.209 µM (active).
For COc1cc2nccc(Oc3ccc(NC(=O)C4(C(=O)Nc5ccc(F)cc5)CC4)cc3)c2cc1OC, the Potency was 14.8 µM (active).
In the case of Nc1nc(NCCNc2ncc(-n3ccnc3)c(-c3ccc(Cl)cc3Cl)n2)ccc1[N+](=O)[O-], the Potency is reported as 5.26 µM (active).
For Cc1cc(Nc2nc(N[C@@H](C)c3ccc(F)cc3)c(C#N)cc2F)n[nH]1, the Potency was 3.72 µM (active).
With COc1cc2c(NC3CCN(C(C)C)CC3)nc(C3CCCCC3)nc2cc1OCCCN1CCCC1 the Potency was 8.33 µM (active).
In the case of Nc1ccc(C(=O)c2cc3c(ccc4ccccc43)[nH]2)cc1, the Potency is reported as 2.64 µM (active).
In the case of CCCCc1nc2cc(C=CC(=O)NO)ccc2n1CCN(CC)CC, the Potency is reported as 2.64 µM (active).
For NC1(Cc2ccc(Cl)cc2)CCN(c2ncnc3[nH]ccc23)CC1, the Potency was 2.96 µM (active).
In the case of Cc1cc(C(=O)N2CCN(c3cccc(Cl)c3)CC2)n(-c2ccccc2)n1, the Potency is reported as 0.418 µM (active).
For CC[C@@]1(O)C(=O)OCc2c1cc1n(c2=O)Cc2cc3cc(O)ccc3nc2-1, the Potency was 1.66 µM (active).
In the case of O=C(NC1CCNCC1)c1[nH]ncc1NC(=O)c1c(Cl)cccc1Cl, the Potency is reported as 0.526 µM (active).
With CC(C)c1ccccc1Cc1cc(C(=O)Nc2ccc(S(=O)(=O)c3ccccc3C(C)(C)C)cc2)c(O)c(O)c1O the Potency was 4.18 µM (active).
For C[C@@H]1CN(CC(=O)Nc2ccc3c(c2)Cc2cccc(-c4cc(=O)cc(N5CCOCC5)o4)c2S3)C[C@H](C)O1, the Potency was 13.2 µM (active).
In the case of C#Cc1cccc(Nc2ncnc3cc(OC)c(OCCCCCCC(=O)NO)cc23)c1, the Potency is reported as 2.35 µM (active).
With Nc1cc(C(F)(F)F)c(-c2cc(N3CCOCC3)nc(N3CCOCC3)n2)cn1 the Potency was 0.743 µM (active).
With C[C@H]1C[C@@H]2[C@@H]([C@@H](O)C[C@@]3(C)[C@H]2CC[C@]3(O)C(=O)CO)[C@@]2(C)C=CC(=O)C=C12 the “viability, percent of control” value was 97.9% (inactive).
With COC(=O)C1=C(C)NC(C)=C(C(=O)OCCN2CCN(C(c3ccccc3)c3ccccc3)CC2)C1c1cccc([N+](=O)[O-])c1 (stereo not given) the “viability, percent of control” value was 102% (inactive).
In the case of CC(C)(C)c1cnc(CSc2cnc(NC(=O)C3CCNCC3)s2)o1, the Potency is reported as 0.235 µM (active).
In the case of COc1cc(C(=O)N2CCC(N3CCN(C)CC3)CC2)ccc1Nc1ncc2c(n1)N(C)c1ccccc1C(=O)N2C, the Potency is reported as 14.8 µM (active).
In the case of CC[C@@H]1C(=O)N(C)c2cnc(Nc3ccc(C(=O)NC4CCC(N5CCN(CC6CC6)CC5)CC4)cc3OC)nc2N1C(C)C (stereo not given in full), the Potency is reported as 0.0418 µM (active).
In the case of CCS(=O)(=O)c1cccc(-c2cc(C(=O)NC3CCN(C)CC3)c(C)c3[nH]c4ncc(C)cc4c23)c1, the Potency is reported as 0.935 µM (active).
With O=c1[nH]c(=O)n(C2CCCO2)cc1F (stereo not given) the “viability, percent of control” value was 108% [at 92.2 µM] (inactive).
